Compound activity (PubChem BioAssay)
PI4K2A inh: blocks human PI4K2A kinase activity; purified PI4K2A, ADP-Glo luminescence, 1 h; stronger effect = lower value; activity change, negative = inhibition, % at 76.9 µM; actives 0.13% (n = 420,000); AID 1346378; in the data active = activity change below about -50%; inconclusive = mostly about -30% to -49%;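 note: -100% = wells without enzyme as full effect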
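ADP-Glo luminescence measured ADP generated by PI4K2A enzyme (4 ug/mL before mixing) with 1.2 mM PI substrate (pre-mix) and 300 microM ATP (pre-mix). Tris pH7.5 buffer with MgCl2, Triton X-100; 1 h reaction at ambient temperature.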
DRD3 agonist: activates the human D3 dopamine receptor; P35462; D3R DiscoveRx beta-arrestin cells, luminescence, 90 min; max activation, %; actives 0.58% (n = 410,000); AID 652048; in the data active = max activation above about 30%; note: 0% is about no effect
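Cells at 1500/well, incubated overnight, then treated with pinned compounds (dopamine as control) for 90 min at 37 degrees C. DiscoveRx reagent added for 30 - 60 minutes at room temperature; luminescence read.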
LDHA inh: blocks human lactate dehydrogenase A; actives 0.15% (n = 480,000); purified LDHA, NADH/diaphorase-resazurin fluorescence; stronger effect = lower value; P00338; activity change, % (values are at about 110 or 230 µM); in the data active = activity change below about -30%; inconclusive = mostly about -25% to -30%;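 note: plate controls were DMSO wells for no effect and wells without enzyme for full effect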
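Remaining NADH was detected by diaphorase (0.133 mg/mL) converting 37 µM resazurin to fluorescent resorufin, read at 0 and 20 minutes. The preceding 5-minute room-temperature reaction used 2 nM LDHA, 0.2 mM sodium pyruvate and 0.06 mM NADH at pH 7.4.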
PI5P4K alpha inh: PI5P4K alpha (human) kinase inhibition; P48426; PI5P4Kalpha enzyme, ADP-Glo luminescence, 60 min; stronger effect = lower value; max response, %; actives 1.2% (n = 330,000); AID 652105; active = max response of -50% or lower; inconclusive = between -30% and -50%; inactive = -30% or higher; note: value at the top dose of about 77 µM; % is set by controls: 0 for no effect and ±100 for the full control effect
Target sequence (P48426 whole entry, looked up): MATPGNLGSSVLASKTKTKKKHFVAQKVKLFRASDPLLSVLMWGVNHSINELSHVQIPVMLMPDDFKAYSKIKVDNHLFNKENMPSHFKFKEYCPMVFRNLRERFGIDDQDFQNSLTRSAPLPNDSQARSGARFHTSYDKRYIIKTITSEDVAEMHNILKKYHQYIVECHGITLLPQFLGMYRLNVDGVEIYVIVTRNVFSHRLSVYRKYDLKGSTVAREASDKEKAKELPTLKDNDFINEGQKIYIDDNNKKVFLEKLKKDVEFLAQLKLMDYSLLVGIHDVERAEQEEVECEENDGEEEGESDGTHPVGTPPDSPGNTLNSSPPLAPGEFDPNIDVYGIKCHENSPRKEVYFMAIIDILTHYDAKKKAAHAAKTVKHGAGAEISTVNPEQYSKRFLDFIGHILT
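Luminescence from ADP-Glo served as readout of PI5P4Kalpha activity in a qHTS format. Reaction: enzyme, substrate, compound, ATP at 5 microM final, 60 min at RT.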
D3 antag: blocks the human D3 dopamine receptor; D3R cells, DiscoveRx beta-arrestin luminescence, antagonist mode; stronger effect = lower value; max response, negative = inhibition, %; actives 2.5% (n = 360,000); AID 652054; in the data active = max response below about -50%; inconclusive = no clear call, values can overlap the other calls; note: % is set by controls: 0 for no effect and ±100 for the full control effect
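Cells plated overnight at 1500 cells/well, then exposed to library compounds with dopamine controls for 90 minutes at 37 degrees C. DiscoveRx reagent added for 30–60 minutes at room temperature; luminescence read, quantitative HTS format.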
Active calls of the source: *; u = inconclusive; x = no result given. In the library only some 3.3% were active in any assay of this set; here they are far more common.

SMILES | PI4K2A inh | DRD3 agonist | LDHA inh | PI5P4K alpha inh | D3 antag
COc1cccc(CNc2nc3cc(-c4ccc(OC)c(OC)c4)sc3c(=O)n2C)c1 | -4 | 40* | -10 | 5 | 39
O=C(C1CCN(S(=O)(=O)N2CCOCC2)CC1)N1CCc2ccccc21 | -9 | -3 | -1 | 7 | -8
CCCc1nc2oc3ccccc3c(=O)c2c(=O)n1-c1ccc(C)cc1 | 8 | -7 | 3 | -14 | 23
O=S(=O)(O)c1cc(O)c2c(O)c(N=Nc3cc(Cl)ccc3O)c(S(=O)(=O)O)cc2c1 | -53* | -23 | 31 | -76* | -61*
NC(=S)N=Nc1c(O)cc(O)c2[nH]c(=O)ccc12 | u | 2 | 34 | -72* | 0
CCC(C)NC(=O)C1CCN(CCCc2ccccc2)CC1 (configuration not stated) | 4 | -6 | -4 | -1 | 1
CCOC(=O)C1=C(C)NC(=O)CC1C(=O)Nc1cc(Cl)cc(Cl)c1 (configuration not stated) | x | x | -61* | x | x
CCN(CC)CCC=C(c1cccs1)c1cccs1 | 0 | -15 | -10 | 11 | -54*
COc1ccc(N2CCN(CCNC(=O)Nc3cccc(C)c3C)CC2)cc1 | -3 | -2 | -11 | 0 | -28
Cc1ccc2nc(/C(C#N)=C\c3ccc(N4CCCCC4)c([N+](=O)[O-])c3)[nH]c2c1 | -2 | -36 | -3 | x | -70*
COc1ccc(OC)c(NC(=O)c2nc(S(=O)(=O)Cc3ccccc3)ncc2Cl)c1 | 5 | -38 | -8 | -14 | -104*
CN(CC(=O)Nc1n[nH]c(=S)s1)S(=O)(=O)c1cccc2cccnc12 | -4 | 4 | -10 | -57* | -21
CCCC(=O)NC1(C(F)(F)F)N=C(c2ccccc2)N(CCc2ccccc2)C1=O (configuration not stated) | x | x | -2 | x | x
N#Cc1cccc(Oc2ccc(C(=O)c3ccccc3)cc2)c1C#N | x | x | 2 | x | x
Cc1cccc(N2CCN(C(=O)COc3noc4nc(C)cc(C)c34)CC2C)c1 (configuration not stated) | -5 | 34* | 3 | -1 | 22
O=C1/C(=C/c2ccccn2)SC(=S)N1c1ccc(O)cc1 | -7 | 1 | 1 | -2 | u
COc1ccc(-c2csc(Nc3cccc(C)n3)n2)cc1C | 4 | 41* | -2 | 21 | 9
COc1ccc(C(CNC(=O)c2cc(S(=O)(=O)N3CCCCC3)ccc2C)N2CCCC2)cc1 (configuration not stated) | -9 | -15 | 1 | 9 | u
O=Cc1cccc(Oc2ncccn2)c1 | 4 | 2 | -2 | 2 | 1
Cc1ccc(NC(=O)N2CCC(NC(=O)c3ccco3)CC2)cc1 | 6 | 3 | -6 | -2 | 3
Nc1nc(N2CCN(c3ccccn3)CC2)nc2ccccc12 | -6 | -1 | -30* | -7 | -23
c1ccc(CN2CCN(c3ncccn3)CC2)cc1 | 1 | 24 | -20 | -7 | -25
Cc1cc(C)c(NC(=O)COC(=O)Cn2nc(-c3ccccc3)oc2=O)c(C)c1 | 5 | -6 | -4 | -7 | -55*
C=CC[C@H](CC(=O)N(CCO)Cc1ccccc1)C(=O)N[C@@H](C)COC(=O)[C@H](CC=C)CC(=O)OC(C)(C)C | -2 | 43* | 0 | 0 | 17
COc1ccc(C)cc1NC(=O)CSc1nc2scc(C)c2c(=O)[nH]1 | -3 | 0 | -1 | -26 | -4
SMILES | PI4K2A inh | DRD3 agonist | LDHA inh | PI5P4K alpha inh | D3 antag
CC(C)c1ccc(-c2c(C#N)c(N)nc(SCC(=O)N3CCCCCC3)c2C#N)cc1 | -3 | 0 | -3 | 0 | 12
Cn1c(SCC(=O)NCCC2=CCCCC2)nnc1C(F)(F)F | -2 | -5 | -8 | 3 | -70*
COc1cccc(CN2CCN(S(=O)(=O)c3ccccc3)CC2)c1OC | -1 | 4 | -8 | 1 | 2
O=C(Nc1ccc(SCc2cccnc2)cc1)c1ccc2c(c1)OCCCO2 | x | x | -1 | x | x
CC(C)C1Nc2ccc(S(N)(=O)=O)cc2C2C=CCC21 (configuration not stated) | -3 | -5 | 5 | u | -25
COc1ccc(CN(C)C(c2ccccc2)c2nnnn2-c2ccccc2C)c(OC)c1C (configuration not stated) | -7 | -12 | -4 | 10 | 0
COc1ccc(CNC(=O)CCc2ccc3nc(NC(=O)C(C)C)sc3c2)cc1 | x | x | 0 | x | x
Cc1ccc(NC(=O)C2=C(c3ccccc3)S(=O)(=O)CCS2(=O)=O)cc1 | u | -22 | 0 | -14 | -71*
CCc1ccc(NC(=O)C(=O)NCCN2CCN(C(=O)c3ccc(OC)cc3)CC2)cc1 | -5 | -1 | -7 | -14 | -12
COCc1cccc(C(=O)O)c1 | x | x | 0 | x | x
CCOC(=O)N1CCN(C(=O)CNC(=O)c2nn(-c3ccc(OC)c(OC)c3)c(=O)c3ccccc23)CC1 | 4 | 54* | -8 | 0 | 10
COc1ccc(S(N)(=O)=O)cc1C(=O)NCCCN1CCN(c2ccccc2OC)CC1 | 9 | -5 | -2 | -3 | -92*
Cc1cccc(/C=C/C(=O)c2cc(Br)ccc(=O)c2O)c1 | -16 | -7 | 14 | u | -59*
COc1ccc(Cl)cc1-c1nc(SCC(=O)N2CCCC2)n[nH]1 | x | x | -2 | x | x
CCCCNC(=O)c1ccc(Cn2c(=S)[nH]c3c([nH]c4ccc(OC)cc43)c2=O)cc1 | -1 | -1 | -10 | -20 | -65*
Cc1ccccc1N(C)C(=O)Cn1nnc(-c2ccccc2F)n1 | -3 | x | x | x | x
O=C1C2CCCN2C(=O)N1CCCCN1CCN(c2cccc(Cl)c2)CC1 (configuration not stated) | -1 | -1 | -3 | -4 | -58*
COc1ccc(CCNC(=O)CC2SC(=NCc3ccccc3OC)NC2=O)cc1 (configuration not stated) | -5 | 5 | -6 | -14 | -12
CCCCN(C)C(=O)c1[nH]c(C(F)(F)F)nc1-c1ccccc1 | -2 | -2 | -3 | 0 | 0
COc1ccc(CN2CCN(Cc3ccc(C)cc3)CC2)c(OC)c1 | 1 | -38 | -20 | -7 | -50*
CN(CC1CCCN(CCc2cccc(C(F)(F)F)c2)C1)C(=O)c1ccco1 (configuration not stated) | 0 | -13 | -2 | 7 | -63*
CCOc1ccc(NC(=O)Cn2c(-n3nc(C)cc3C)nc(CC)cc2=O)cc1 | x | x | -4 | x | x
CN(CC(=O)Nc1ccc(Cl)cc1)C(=O)c1cccc(S(=O)(=O)NCc2ccccc2)c1 | -2 | -31 | -6 | 10 | -64*
CC(Oc1cc2oc(=O)cc(-c3ccccc3)c2cc1Cl)C(=O)NCCCO (configuration not stated) | x | x | -1 | x | x
CCOC(=O)C1=C(Cc2ccc(F)cc2)C(=O)c2ccccc2C1=O | -2 | -26 | 61 | x | -100*
COc1ccc2[nH]cc(CCNC(=O)C(C)(C)C)c2c1 | x | x | 9 | x | x
COC(=O)CSc1nc2ccccc2c(=O)n1-c1ccccc1OC | x | x | 1 | x | x
CC(=O)c1ccc(OCc2c(-c3ccccc3)nnn2CC(=O)NS(=O)(=O)c2ccc(C)cc2)cc1 | -4 | -3 | -9 | -6 | 5
CCC(CC)c1nnc(NC(=O)C(CC)c2ccccc2)s1 (configuration not stated) | x | x | -6 | x | x
Cc1ccc(S(=O)(=O)NC(=S)NC2CCCCC2)cc1 | -2 | 0 | -6 | -24 | -14
